Measurements taken from PubChem BioAssay (Tox21).
Results filed as inconclusive are left out. Active and inactive are the calls of the source. Unless noted, the call rests on the fitted dose curve; in most records, active means well fitted curve in the direction sought with a large enough effect in the repeat runs; inconclusive means weak or mixed curves; inactive means no such curve, though single readings can be large; an effect the other way counts as inactive or inconclusive.

How the values were obtained:
[1] = qHTS RealTime-Glo MT Cell Viability Assay in HEK293 cells - 0 hour (AID 1224880); further: top concentration of the series differs between compounds; nearly all actives have a fitted effect of over 45% in size
Method in brief: (§1)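 600 HEK293 cells per well, dispensed already mixed with RealTime-Glo MT reagents. Compound dosing came 5 h later. The same wells were read for luminescence at 0, 8, 16, 24, 32 and 40 h of exposure at 37 C.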

[2] = A CellTox Green Cytotoxicity Assay to monitor cytotoxicity in HEK293 cells - 32 hour (AID 1224881); further: nearly all actives have a fitted effect of over 40% in size
Method in brief: (§2)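 Dead-cell fluorescence measured kinetically: asymmetric cyanine dye, HEK293, 600 cells/well, 5 h settle, 23 nL cpd/DMSO, 37 C, reads 0–40 h every 8 h.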

[3] = A CellTox Green Cytotoxicity Assay to monitor cytotoxicity in HepG2 cells - 0 hour (AID 1224882); further: nearly all actives have a fitted effect of over 35% in size
Method in brief: (§3)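 First, HepG2 cells (600/well) mixed with reagent were plated; second, after 5 h at 37 C they received compounds via pintool; third, fluorescence was measured at 0 h through 40 h at 8 h intervals.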

[4] = A CellTox Green Cytotoxicity Assay to monitor cytotoxicity in HepG2 cells - 32 hour (AID 1224883); further: nearly all actives have a fitted effect of over 50% in size
Method in brief: as §3

[5] = A CellTox Green Cytotoxicity Assay to monitor cytotoxicity in HEK293 cells - 8 hour (AID 1224884); further: nearly all actives have a fitted effect of over 35% in size
Method in brief: as §2

[6] = qHTS RealTime-Glo MT Cell Viability Assay in HepG2 cells - 16 hour (AID 1224885); further: nearly all actives have a fitted effect of over 50% in size
Method in brief: (§4)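 Cell number in HepG2 cultures estimated from NanoLuc luminescence generated by metabolic reduction of a prosubstrate by living cells. The homogeneous, nonlytic format allowed repeated reads at 0, 8, 16, 24, 32 and 40 h of compound exposure.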

[7] = qHTS RealTime-Glo MT Cell Viability Assay in HEK293 cells - 24 hour (AID 1224886); further: top concentration of the series differs between compounds; nearly all actives have a fitted effect of over 50% in size
Method in brief: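 Homogeneous bioluminescent viability format in HEK293 cells (600 cells/well). Following 5 h at 37 C/5% CO2, 23 nL compound was pintooled; the signal was measured repeatedly during 40 h incubation.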

[8] = qHTS RealTime-Glo MT Cell Viability Assay in HEK293 cells - 8 hour (AID 1224887); further: top concentration of the series differs between compounds; nearly all actives have a fitted effect of over 50% in size
Method in brief: as §1

[9] = A CellTox Green Cytotoxicity Assay to monitor cytotoxicity in HEK293 cells - 16 hour (AID 1224888); further: nearly all actives have a fitted effect of over 35% in size
Method in brief: as §2

[10] = qHTS RealTime-Glo MT Cell Viability Assay in HepG2 cells - 0 hour (AID 1224889); further: nearly all actives have a fitted effect of over 50% in size
Method in brief: as §4

[11] = A CellTox Green Cytotoxicity Assay to monitor cytotoxicity in HepG2 cells - 8 hour (AID 1224890); further: nearly all actives have a fitted effect of over 45% in size
Method in brief: as §3

[12] = qHTS assay to identify small molecule antagonists of the estrogen receptor alpha (ER-alpha) signaling pathway using the BG1 cell line in the presence of 0.1 nM 17-beta-estradiol - cell viability counter screen (AID 1259241); further: nearly all actives have a fitted effect of over 40% in size
Method in brief: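 Cells were plated and left 24 hr, compounds in DMSO were pinned in, 17beta-estradiol was added to 0.1 nM final, and after 22 hr CellTiter-Fluor reagent was added for 30 min before fluorescence was read.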

[13] = qHTS assay to identify small molecule antagonists of the androgen receptor (AR) signaling pathway using the MDA cell line in the presence of 0.5 nM R1881 - cell viability counter screen (AID 1259242); further: nearly all actives have a fitted effect of over 45% in size
Method in brief: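 qHTS format. MDA-kb2 (MMTV-luc, AR/GR responsive) + cpd + 0.5 nM R1881 final, 16 hr 37C/0% CO2 → CellTiter-Fluor 30 min → fluorescence intensity.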

[14] = molecular target: Estrogen receptor (Homo sapiens) (UniProt P03372); experiment: qHTS assay to identify small molecule antagonists of the estrogen receptor alpha (ER-alpha) signaling pathway using the BG1 cell line in the presence of 0.1 nM 17-beta-estradiol (AID 1259244); further: nearly all actives have a fitted effect of over 50% in size
Method in brief: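 Reporter is a stably transfected luciferase under four estrogen responsive elements in VM7Luc4E2 cells expressing native full-length ER-alpha; inhibition of 0.1 nM (final) 17beta-estradiol-driven signal over 22 h is read by luminescence.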

[15] = qHTS assay to identify small molecule HDAC inhibitors (AID 1259364);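 further: wild-type HCT-116 cells with endogenous class I/II HDAC activity; top concentration of the series differs between compounds; nearly all actives have a fitted effect of over 45% in size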
Method in brief: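 Quantitative high-throughput format: overnight-seeded HCT-116 cells got compounds for 2 hr at 37C; HDAC-Glo I/II reagent added, 30 min RT, luminescence measured.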

[16] = qHTS assay to identify small molecule HDAC inhibitors - cell viability counter screen (AID 1259365)
Method in brief: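 Counter screen in wild-type HCT-116 cells: compounds dissolved in DMSO are pin-transferred onto overnight-plated cells and left 2hr at 37C. ATP-based CellTiter-Glo luminescence then measures viable cells.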

[17] = qHTS assay to identify small molecule agonists of the sonic hedgehog signaling (Shh) pathway - cell viability counter screen (AID 1259366); further: nearly all actives have a fitted effect of over 50% in size
Method in brief: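 Cells are plated at 2,000 per well and left 4hr at 37C, 5% CO2 before compound addition. After 23hr of treatment, CellTiter-Fluor reagent is added for 1hr at 37C and fluorescence is measured.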

[18] = qHTS assay to identify small molecule antagonists of the sonic hedgehog signaling (Shh) pathway - cell viability counter screen (AID 1259367); further: nearly all actives have a fitted effect of over 55% in size; further: potency means the concentration at half of the fitted maximal effect
Method in brief: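 Tox21 library chemicals were tested on a Gli1-Luc NIH/3T3 clone (2,000 cells/well) stimulated by conditioned medium; viability was quantified as fluorescence from CellTiter-Fluor reagent added at 23 hr.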

[19] = qHTS assay to identify small molecule phospholipidosis (PLD) inducers (AID 1259344; active means well fitted curve in the direction sought with a large enough effect; an effect the other way counts as inactive or inconclusive)
Method in brief: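 Image-based: LipidTOX Red pit count/intensity per well and per cell; HepG2, 24 h compound at 37 C, PFA fixation, Hoechst counterstain.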

[20] = molecular target: Androgen receptor (Homo sapiens) (UniProt P10275); experiment: qHTS assay to identify small molecule antagonists of the androgen receptor (AR) signaling pathway using the MDA cell line in the presence of 0.5 nM R1881 (AID 1259243); further: nearly all actives have a fitted effect of over 50% in size; further: potency means the concentration at half of the fitted maximal effect
Method in brief: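 Antagonist mode quantitative HTS in MDA-kb2 MMTV-luciferase cells, agonist R1881 at 0.5 nM final, 16 hr exposure at 37C and 0% CO2, luminescent detection.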

Measured: Potency

Sequence of Estrogen receptor (Homo sapiens) (P03372 whole entry, looked up): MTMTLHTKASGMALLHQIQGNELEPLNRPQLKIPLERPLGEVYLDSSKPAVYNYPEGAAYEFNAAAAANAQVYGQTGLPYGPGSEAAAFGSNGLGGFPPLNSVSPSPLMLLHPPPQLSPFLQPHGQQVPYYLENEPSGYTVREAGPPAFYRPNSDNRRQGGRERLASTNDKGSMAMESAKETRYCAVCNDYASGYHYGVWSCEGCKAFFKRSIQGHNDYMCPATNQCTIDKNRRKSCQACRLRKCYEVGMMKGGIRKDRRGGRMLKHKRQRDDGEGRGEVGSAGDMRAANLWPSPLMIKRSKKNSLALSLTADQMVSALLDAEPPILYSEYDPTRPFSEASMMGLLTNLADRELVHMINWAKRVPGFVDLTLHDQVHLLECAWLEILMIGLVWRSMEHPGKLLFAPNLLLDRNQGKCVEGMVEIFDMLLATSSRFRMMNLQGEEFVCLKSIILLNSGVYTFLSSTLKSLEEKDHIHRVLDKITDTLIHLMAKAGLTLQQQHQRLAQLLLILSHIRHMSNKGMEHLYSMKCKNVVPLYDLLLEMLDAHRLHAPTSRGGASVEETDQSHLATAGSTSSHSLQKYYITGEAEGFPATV
Sequence of Androgen receptor (Homo sapiens) (P10275 whole entry, looked up): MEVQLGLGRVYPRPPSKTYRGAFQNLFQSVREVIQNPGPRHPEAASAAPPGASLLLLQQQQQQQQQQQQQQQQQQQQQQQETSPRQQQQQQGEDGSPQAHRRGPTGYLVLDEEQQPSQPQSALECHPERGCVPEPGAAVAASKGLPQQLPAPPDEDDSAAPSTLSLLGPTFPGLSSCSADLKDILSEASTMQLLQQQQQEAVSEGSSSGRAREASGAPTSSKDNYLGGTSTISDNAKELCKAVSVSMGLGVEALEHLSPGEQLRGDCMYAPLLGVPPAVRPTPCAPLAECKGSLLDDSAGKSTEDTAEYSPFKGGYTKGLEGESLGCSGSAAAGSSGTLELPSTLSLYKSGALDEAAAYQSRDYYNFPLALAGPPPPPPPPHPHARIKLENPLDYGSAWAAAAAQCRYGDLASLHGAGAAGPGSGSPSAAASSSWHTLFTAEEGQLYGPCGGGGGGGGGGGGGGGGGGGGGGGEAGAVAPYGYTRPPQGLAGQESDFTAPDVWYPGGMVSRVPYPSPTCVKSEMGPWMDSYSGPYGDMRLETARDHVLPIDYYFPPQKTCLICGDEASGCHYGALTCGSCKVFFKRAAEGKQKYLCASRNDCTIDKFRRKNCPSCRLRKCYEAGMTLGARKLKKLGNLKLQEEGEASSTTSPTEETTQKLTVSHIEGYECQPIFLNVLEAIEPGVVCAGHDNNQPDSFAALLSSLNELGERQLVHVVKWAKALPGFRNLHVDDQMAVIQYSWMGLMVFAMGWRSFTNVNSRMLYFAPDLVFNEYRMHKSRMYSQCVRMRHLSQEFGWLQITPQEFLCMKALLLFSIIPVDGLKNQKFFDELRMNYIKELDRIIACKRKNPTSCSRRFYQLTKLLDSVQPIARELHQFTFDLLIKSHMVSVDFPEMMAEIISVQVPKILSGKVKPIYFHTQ

CC(=O)CCC(C)=O
not listed: [19] | [20]
inactive: all other assays above

C#CCOC(C(=O)OCCN(C)C)(c1ccccc1)c1ccccc1
not listed: [14] | [20]
inactive: all other assays above

CC(=O)[C@H]1CC[C@H]2[C@@H]3CC[C@H]4C[C@](C)(O)CC[C@]4(C)[C@H]3CC[C@]12C
not listed: [20]
inactive: all other assays above

CCOc1ccc(C(C)(C)COCc2cccc(Oc3ccccc3)c2)cc1
not listed: [17] | [19] | [20]
inactive: all other assays above

COC(=O)c1cncn1C(C)c1ccccc1 (stereo not given)
not listed: [20]
inactive: all other assays above

COP(=S)(OC)Oc1cc(Cl)c(I)cc1Cl
active: [20] 54.5 µM
not listed: [14] | [18] | [19]
inactive: all other assays above

COCCOCCO
active: [18] 61.1 µM
not listed: [14] | [17] | [20]
inactive: all other assays above

O=S(=O)(Cl)c1ccccc1
not listed: [14] | [18] | [19] | [20]
inactive: all other assays above

O=C(C(Cl)(Cl)Cl)C(Cl)(Cl)Cl
not listed: [18] | [19]
inactive: all other assays above

C[N+](C)(C)CCCl
not listed: [18] | [19]
inactive: all other assays above

C=CCC1([C@H](C)CCC)C(=O)NC(=O)NC1=O
not listed: [18] | [20]
inactive: all other assays above

NNC(=O)c1cccnc1
not listed: [15] | [19] | [20]
inactive: all other assays above

CCCCNP(N)(N)=S
not listed: [19] | [20]
inactive: all other assays above

BrCCCCBr
not listed: [19] | [20]
inactive: all other assays above

CC(=O)NC1CCSC1=O (stereo not given)
not listed: [18]
inactive: all other assays above

C=CC(C)=O
not listed: [19] | [20]
inactive: all other assays above
